From PubChem BioAssay come the findings set out here.

Calls of active or inactive are those of the source. No rule for the calls is given here.

Chain of Pantothenate synthetase (Mycobacterium tuberculosis (strain ATCC 25618 / H37Rv)) (P9WIL5 whole entry, looked up): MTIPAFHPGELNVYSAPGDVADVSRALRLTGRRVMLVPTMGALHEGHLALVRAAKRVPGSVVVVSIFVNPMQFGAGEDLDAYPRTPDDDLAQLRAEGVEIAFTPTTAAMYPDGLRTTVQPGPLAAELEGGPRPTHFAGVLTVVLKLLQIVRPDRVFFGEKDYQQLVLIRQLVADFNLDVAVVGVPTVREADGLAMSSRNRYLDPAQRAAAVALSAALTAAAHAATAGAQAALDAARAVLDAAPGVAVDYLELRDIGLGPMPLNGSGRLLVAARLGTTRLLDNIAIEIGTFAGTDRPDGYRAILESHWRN

The experiment addresses Pantothenate synthetase (Mycobacterium tuberculosis (strain ATCC 25618 / H37Rv)) (UniProt P9WIL5). The experiment can be described thus: Recombinant Mtb pantothenate synthetase (PanC) inhibitors, coupled enzyme, confirmatory (AID 375).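 Also: 0% = full reaction with vehicle and 100% = no enzyme background.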 To be noted: coupled enzyme assay; at 10 µM, stronger effect = higher value.
For the molecule `N#C/C(=C\c1ccc(O)c(O)c1)C(=O)NCCCc1ccccc1`, the inhibition – broadly, the relative decrease from the control value, in per cent – is 0% (inactive). On to `O=C(Nc1cccnc1)c1ccc2c(c1)C(=O)N(Cc1cccnc1)C2=O`, for which the inhibition is 0% (inactive). For `CCC(C(=O)NC1CCCC1)N(Cc1ccco1)C(=O)Cn1nnc(-c2ccc(C)cc2)n1` (stereo not given) the value was 5% (inactive); for `Cc1c(NC(=O)c2ccc(COc3ccc4ccccc4c3)o2)c(=O)n(-c2ccccc2)n1C`, 0% (inactive). For `O=C(Cn1c(=O)n(CC2CCCO2)c(=O)c2ccccc21)c1ccccc1` (stereo not given) the value was 0% (inactive); for `Cc1cc(-c2ccccc2)c2c3c(cn2n1)c(=O)n(C)c(=O)n3C`, 0% (inactive); for `CC(C)C(=O)Nc1ccc(-c2nc3cccnc3o2)cc1`, 2% (inactive). For `CCCCn1c(CN2CCN(c3ccccc3)CC2)nc2c1c(=O)n(C)c(=O)n2C`, the inhibition was 0% (inactive).

With `CCN(CC)CCN1C(=O)C(=O)/C(=C(/O)c2c(C)[nH]c(C(=O)OC)c2C)C1c1ccco1` (stereo not given), the inhibition was 0% (inactive).

For `CN1CCN(CC(=O)N2c3ccccc3C(=O)Nc3cccnc32)CC1`, the inhibition is 4% (inactive).

As to `COC(=O)c1ccc(CSc2nc3ccccc3s2)o1`, the inhibition is 0% (inactive).

With `CCOC(=O)C1=C(C)NC(C)=C(C(=O)OCC)C1C(=O)OC1CCOC1=O` (stereo not given), the inhibition is 13% (inactive). For `COC(=O)c1cc(=O)n2c(-c3ccc(OC)cc3)csc2n1` the value was 3% (inactive); for `O=C(NCC(=O)N(Cc1cccs1)C(C(=O)NC1CCCC1)c1ccncc1)c1ccco1` (stereo not given), 4% (inactive); for `COc1ccccc1N1CCN(C(=O)CSc2nc3ncnc(N)c3[nH]2)CC1`, 8% (inactive). For `O=C(O)CCC(=O)NC1CCCCC1NC(=O)CCC(=O)O` (stereo not given) the value was 0% (inactive); for `CCC(C)NC(=O)CSC1=Nc2ccccc2C2=NC(CC(=O)NCc3ccccc3)C(=O)N12` (stereo not given), 0% (inactive). For `CC1Cc2nc(SCC(=O)Nc3ccc4c(c3)OCO4)n(-c3ccc(F)cc3)c(=O)c2S1` (stereo not given) the value was 0% (inactive). On to `CC(=O)N(c1ccc(Br)cc1)C1C=CS(=O)(=O)C1` (stereo not given), for which the inhibition is 2% (inactive).

As for `O=C(Cn1c(=O)oc2ccccc21)Nc1ccc(S(=O)(=O)N2CCCCC2)cc1`, the inhibition was 0% (inactive). For the molecule `COc1ccc(CNC(=O)c2nnn(Cc3ccc(OC)cc3)c2N)cc1`, the inhibition is 0% (inactive). In the case of `O=C(NC1CCCC1)C(NS(=O)(=O)c1cccc2nsnc12)c1ccccc1` (stereo not given), the inhibition is 7% (inactive). For `Cc1ccc(O)c(C(CC(=O)N2CCCC2)c2ccccc2)c1` (stereo not given) the value was 0% (inactive); for `CCCCCCOC(=O)C(C#N)c1nc2ccccc2nc1N1CCCCC1` (stereo not given), 0% (inactive); for `CCOc1ncccc1C(=O)Nc1ccc2c(C)cc(=O)oc2c1`, 7% (inactive). Take `Cc1ccc(S(=O)(=O)C2(C(=O)Nc3cccnc3)CC2)cc1`: the inhibition is 1% (inactive). For `CCOC(=O)c1sc(NC(=O)CSc2n[nH]c(-c3ccccc3)n2)c(C#N)c1C` the value was 11% (inactive); for `COc1ccc(CN2CC(C(=O)NCCCOC(C)C)CC2=O)cc1` (stereo not given), 3% (inactive); for `CCCn1c(SCC(=O)N2CCc3ccccc3C2)nc2c1c(=O)n(C)c(=O)n2C`, 1% (inactive). For `CCOC(=O)CCC(=O)O[C@H]1[C@H](O[C@@H]2[C@@H](C)[C@H](O[C@H]3C[C@@](C)(OC)[C@@H](O)[C@H](C)O3)[C@@H](C)C(=O)O[C@H](CC)[C@@](C)(O)[C@H](O)[C@@H](C)C(=O)[C@H](C)C[C@@]2(C)O)O[C@H](C)C[C@@H]1N(C)C` the value was 0% (inactive).

Turning to `Nc1ccc(-n2c(N)c(C(=O)NCc3ccc4c(c3)OCO4)c3nc4ccccc4nc32)cc1`, the inhibition is 14% (inactive). Take `CCOC(=O)c1c(NC(=O)Cn2c(C)nc3ccccc32)sc2c1CCC2`: the inhibition was 0% (inactive). For `O=C(Nc1nccs1)NC(C(F)(F)F)C(F)(F)F` the value was 7% (inactive); for `Cc1ccc(C2C(C(=O)c3sc(C)nc3C)=C(O)C(=O)N2CCN(C)C)o1` (stereo not given), 0% (inactive); for `NCCCCCc1nnc(SC/C=C/c2ccccc2)o1`, 0% (inactive). Take `CC(C)c1ccc(S(=O)(=O)N2CCN(CCC(=O)Nc3ccc(N(C)C)cc3)CC2)cc1`: the inhibition is 5% (inactive). For `Cc1ccc(C(=O)NC2CC3CCCC(C2)N3C(=O)NC2CCCCC2)cc1` (stereo not given) the value was 8% (inactive). For `CN(Cc1nc(-c2ccncc2)no1)S(=O)(=O)c1ccc(Cl)cc1` the value was 0% (inactive); for `Cn1c(=O)n(Cc2ccc(F)cc2)c(=O)c2c1nc1n2CCCN1Cc1ccccc1`, 0% (inactive). `Cc1cc(C)c(C(=O)CSc2nnc(-c3ccccc3Br)o2)cc1C`: the inhibition is 2% (inactive).
